Screening results as filed in PubChem BioAssay.
G9a block: qHTS Assay for Inhibitors of Histone Lysine Methyltransferase G9a; Histone-lysine N-methyltransferase EHMT2 (Homo sapiens), Q96KQ7; G9a H3K9 monomethylation, AlphaScreen, 2 h; Potency, µM (series often up to 102 µM), without a hit: at the top dose activity, negative = inhibition, hits mostly inhibitors; actives 8.8% (n = 350,000); AID 504332, 2011; note: potency is the fitted concentration of half-maximal effect; nearly all actives have a fitted effect of over 75% in size
Target sequence (Q96KQ7 913-1193 limits assumed): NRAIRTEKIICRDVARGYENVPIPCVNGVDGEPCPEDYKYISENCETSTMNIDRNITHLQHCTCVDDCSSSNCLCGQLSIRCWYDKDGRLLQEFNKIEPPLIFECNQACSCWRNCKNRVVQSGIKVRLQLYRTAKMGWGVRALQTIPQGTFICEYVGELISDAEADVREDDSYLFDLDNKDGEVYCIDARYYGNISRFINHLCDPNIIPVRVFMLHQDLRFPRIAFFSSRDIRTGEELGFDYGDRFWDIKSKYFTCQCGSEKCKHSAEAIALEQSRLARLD
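AlphaScreen read-out: biotin-H3K9 peptide (500 nM) methylation by 20 nM enzyme with 20 uM SAM, 2 h at room temperature after 15 min compound preincubation; anti-monomethyl H3K9 antibody plus donor/acceptor beads, 10 min dark.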
Coupling enz: qHTS Assay for Inhibitors of Fructose-1,6-bisphosphate Aldolase from Giardia Lamblia: Coupling assay counterscreen. coupling enzyme system counterscreen, AmpLite Red fluorescence. activity change, negative = inhibition, % at 58.2 µM, hits read low. actives 0.67% (n = 290,000). AID 2472, 2010; in the data active = activity change below about -30%
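Coupling enzymes only (glyceraldehyde-3-phosphate) + compound, at 57.5 uM final, 10 min RT; add substrate/coupling/AmpLite Red mix, 20 min RT; fluorescence ex 525/em 598 nm. Actives flag coupling-system interference.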
Tau ThT inhib: qHTS for Inhibitors of Tau Fibril Formation, Thioflavin T Binding | recombinant tau K18 P301L, heparin-induced fibrillization, ThT fluorescence | Potency, µM (highest dose often 57.4 µM), for the others: at the highest dose activity, negative = inhibition, actives largely listed as inhibitors | actives 2.1% (n = 270,000) | AID 1460, 2008; note: potency is the fitted concentration of half-maximal effect; nearly all actives have a fitted effect of over 55% in size
Target sequence (P10636 561-689 P618L limits assumed): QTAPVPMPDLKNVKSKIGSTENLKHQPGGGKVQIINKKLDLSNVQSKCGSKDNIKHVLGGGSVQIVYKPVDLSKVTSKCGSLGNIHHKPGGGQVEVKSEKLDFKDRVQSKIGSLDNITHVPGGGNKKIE
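K18 P301L tau (15 uM + 0.24 uM Alexa 594-tagged), heparin 20 uM, NaOAc pH 7, 6 h 37 C; ThT 30 uM, 1 h RT, ex 450/em 510 nm.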
Tau FP inhib: qHTS for Inhibitors of Tau Fibril Formation, Fluorescence Polarization; Microtubule-associated protein tau (Homo sapiens), P10636; K18 P301L tau heparin fibrillization, Alexa594 FP, 6 h; Potency, µM (series often up to 57.7 µM), for inactives: at the top dose activity, negative = inhibition, most hits filed as inhibitors; actives 0.39% (n = 280,000); AID 1468, 2008; note: potency is the fitted concentration of half-maximal effect; nearly all actives have a fitted effect of over 55% in size
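Recombinant K18 P301L […], labeled with Alexa 594 at 0.24 uM over 15 uM unlabeled; heparin inducer 20 uM final; 37 C, 6 hr; FP endpoint.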
Sfp inh: qHTS Assay for Inhibitors of Bacillus subtilis Sfp phosphopantetheinyl transferase (PPTase). AID 1490, 2009. Biochemical Sfp PPTase activity, qHTS. 4'-phosphopantetheinyl transferase ffp (Bacillus subtilis), Q9F4F7. actives 3.5% (n = 310,000). Potency, µM, for the others: largest response in the series, negative = inhibition, actives largely listed as inhibitors;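 note: the enzyme is Sfp with the accession as filed and its product quenches rhodamine fluorescence; potency is the fitted concentration of half-maximal effect; 0% = enzyme reaction without inhibitor and -100% = no enzyme wells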
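After 15 min at room temperature with compound, 15 nM Sfp received 5 uM rhodamine-CoA plus 12.5 uM BHQ-2-ybbR (50 mM Hepes pH 7.6, 10 mM MgCl2). Rate came from the fluorescence difference over 30 min, ex 525/em 598 nm.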
Tau fluor cs: Counterscreen qHTS for Inhibitors of Tau Fibril Formation, Fluorescence Polarization; tau K18 P301L Alexa594 fluorescence, heparin fibrillization; Potency, µM (titrated, usually from 57.7 µM), without a hit: at the highest dose activity change, negative = decrease; actives 0.93% (n = 280,000); note: potency is the fitted concentration of half-maximal effect; nearly all actives have a fitted effect of over 55% in size
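Human tau K18 P301L (15 uM unlabeled, 0.24 uM Alexa 594-labeled) in 100 mM sodium acetate pH 7 with 20 uM heparin, 6 hr at 37 C. ThT 30 uM added, 1 hr ambient; Alexa 594 FP and total fluorescence read at 555/632 nm.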
* = called active by the depositor; u = inconclusive; x = no result given; [ ] = remark or other dose. This is a sample that favours compounds with a hit; in the whole collection about 11% have one here. Unless noted, calls come from the whole dose curve; as a rule, active = well fitted curve in the direction sought with a large enough effect; inconclusive = small, poorly fitted or top-dose-only effect, or another doubt; inactive = no such curve, though single readings can be large; an effect the other way counts as inactive or inconclusive. Unless noted, % is set by controls: 0 for no effect and ±100 for the full control effect.

SMILES | G9a block | Coupling enz | Tau ThT inhib | Tau FP inhib | Sfp inh | Tau fluor cs
CCCCSCCCNC(=O)C1CCC(CNS(=O)(=O)c2c(C)cc(C)cc2C)CC1 (centres undefined) | 1%[59 µM] | x | -18% | -4% | x | -13%
Cc1csc(=O)n1CCC(=O)OCC(=O)NNC(=O)c1ccc(Cl)cc1 | 45µM* | x | x | x | x | x
CCCCOc1ccc(C(=O)N2CCN(CCc3ccccn3)CC2)cc1 | -26%[59 µM] | x | -1% | -8% | x | -4%
CCCc1ccc(-c2c(C)sc(N)c2C#N)cc1 | 40µM* | -11 | u | u | 35µM* | 16µM*[quencher]
CCNC(=O)Cn1c(-c2cccs2)cc2ccccc21 | 0%[59 µM] | x | -4% | -1% | x | -10%
N#CC1=C(N)NC(=S)C(C(N)=O)C1c1ccc([N+](=O)[O-])cc1 (centres undefined) | x | 5 | u | u | 1µM* | -6%
CN(CC(=O)Nc1c(Cl)cccc1Cl)C(=O)Cc1ccc2c(c1)CCC2 | 3.5µM* | x | x | x | x | x
NC(=O)c1ccsc1NC(=O)c1ccc(S(=O)(=O)N2CCCc3ccccc32)cc1 | 50µM* | -3 | -3% | u | 6% | u
Clc1ccc(-n2nnnc2-c2cnc3ccccc3c2-c2ccccc2)cc1 | 14µM* | -1 | -5% | 5% | -4% | -10%
O=C(NNC(=O)c1ccc(NC(=O)c2ccccc2)cc1)c1ccccc1 | u | 0 | -8% | 2% | 23% | 10%
COc1cccc(Cn2c(=O)c(-c3ccc(Cl)cc3)nc3cnc(N4CCOCC4)nc32)c1 | -3%[0.501 µM] | 7 | x | x | -19% | x
COc1cccc2c(N/N=C/c3ccc(O)c(O)c3)cc(C)nc12 | 35µM* | 2 | x | x | -26% | x
COc1ccc(/C=N/NC(=O)CC(=O)N/N=C/c2ccc(OC)cc2)cc1 | 3% | -3 | -17% | -1% | 17% | -5%
COc1cccc(C(=O)NC(=S)Nn2cnnc2)c1OC | 14µM* | 3 | -2% | -9% | 22µM* | 2%
CCOc1ccc(C(=O)NN2C(=O)C3C4C=CC(O4)C3C2=O)cc1 (centres undefined) | 6.3µM* | 2 | -12% | -8% | 28µM* | -3%
CCC(Sc1nc(-c2ccccc2)c(-c2ccccc2)[nH]1)C(=O)O (centres undefined) | 50µM* | 8 | x | x | 15% | x
Clc1ccc(-c2nc3cnccn3c2Nc2ccc3c(c2)OCO3)cc1 | 16µM* | 1 | u | u | -6% | 14µM*[quencher]
COc1ccc(SCC(CC(C)C)N2CCN(C)CCC2=O)cc1 (centres undefined) | x | 3 | x | x | -2% | x
CCNC(=S)N1CCN(c2ccc([N+](=O)[O-])cc2)CC1 | -1% | 0 | 5.6µM* | 2% | 2% | -5%
COCCN(C(=S)Nc1ccc(C)c(C)c1)C(C)c1ccco1 (centres undefined) | 6%[59 µM] | -1 | u | -8% | 8% | -25%
COc1ccccc1-c1cc(-c2ccc(C)cc2)nc(SCc2nnc(-c3ccccc3)o2)c1C#N | 11µM* | 1 | -2% | u | u | -1%
CC(C)c1ccc(/C=C(\C#N)c2nc(-c3ccc(O)cc3)cs2)cc1 | -22%[59 µM] | x | 7.9µM* | 13µM* | x | 8.9µM*[quencher]
COc1ccccc1C1CCN(C(=O)c2ccc(Cl)cc2)CC1 | 40% | 11 | x | x | -4% | x
CCOc1cccc(C(=O)NC(=S)Nc2ccc(N3CCCC3)cc2)c1 | u | -9 | u | 11% | u | u
COC(=O)c1c(NC(=O)C2CC=CCC2C(=O)O)sc(C)c1C (centres undefined) | u | 26 | -9% | -2% | -27% | -7%
SMILES | G9a block | Coupling enz | Tau ThT inhib | Tau FP inhib | Sfp inh | Tau fluor cs
CCc1ccc(S(=O)(=O)c2nnn3c2nc(NCCC(C)C)c2cc(Cl)ccc23)cc1 | -1%[59 µM] | x | 6% | u | x | -22%
CN(C(=O)CSc1nnc(COc2ccccc2F)n1N)C1CCS(=O)(=O)C1 (centres undefined) | 20µM* | x | x | x | x | x
O=C(NCCN1CCOCC1)c1ccc2c(c1)N(Cc1ccccc1)CCS2 | 50µM* | -1 | -17% | 10% | -2% | -22%
CCN(CC)CCNC(=O)c1[nH]c2ccc(OCc3ccccc3)cc2c1C | 50µM* | 0 | -12% | 7% | u | 20µM*[quencher]
CCCCSc1nc2sc3c(c2c(=O)n1-c1ccccc1C)CC(C)(C)OC3 | -38%[59 µM] | x | -18% | -12% | x | -9%
CCOC(=O)Nc1sc(=S)n(C)c1C | 13µM* | 1 | -14% | -1% | 16µM* | -5%
O=C(O)c1ccccc1Sc1ccccc1S(=O)(=O)NC1CCCCC1 | x | 9 | -1% | 12% | 7% | 6%
CCOC(=O)C1(Cc2cccc(OC)c2)CCN(Cc2cccc(OC)c2O)CC1 | u | 1 | -16% | 8% | 6% | -19%
CN1CCN(CC(=O)Nc2ccccc2C(F)(F)F)CC1 | 4.5µM* | 0 | x | x | -16% | x
O=C1NC(=Nc2ccc(F)cc2)CS1 | 32µM* | 0 | u | -5% | 56µM* | -17%
COc1ccccc1C(=O)Nc1ccccc1SCc1cc(=O)c2ccccc2[nH]1 | -21%[59 µM] | x | -6% | -7% | x | -10%
CC(=O)OCON[N+]([O-])=NC1CCCCC1 | x | 0 | x | x | 7% | x
CCOc1cc(/C=N/Nc2nnc(C)n2N)ccc1O | 25µM* | -8 | x | x | 56µM* | x
COc1cc2c(cc1OC)CN(c1ncccc1[N+](=O)[O-])CC2 | 50µM* | 1 | x | x | u | x
COc1ccc(C)cc1NC(=O)CSc1nc(=O)n(Cc2ccccn2)c2c1CCC2 | u | x | -3% | -6% | x | 7%
COC(=O)c1cc(NC(=O)c2nn(C)c3c2COc2ccccc2-3)cc(C(=O)OC)c1 | u | x | -10% | 5% | x | 1%
CC(C)c1nnc(NC(=O)CS(=O)(=O)Cc2ccccc2)s1 | x | 0 | 8% | -2% | -27% | 3%
COc1ccc(OC)c(Nc2nc3ccccc3nc2-n2nc(C)cc2C)c1 | 99%[59 µM] | x | -10% | u | x | 13µM*[quencher]
O=C(COC(=O)Cc1cccs1)NCc1ccc(F)cc1 | u | x | x | x | 12% | x
CCOc1ccccc1NC(=O)C(C)Sc1nc2c(c(=O)[nH]1)CCCC2 (centres undefined) | u | x | -2% | 2% | x | -5%
